Activity calls are given as the source filed them. The calls were made as follows, unless noted: active = hit-call score of the fitted dose curve at least 0.9, where 1 is the maximum; inactive = score below 0.9.
Legend:
[1] = read-out: Protein phosphatase 2A (PPP2R4), PTPA (gene 5524); test: LTEA_HepaRG_PPP2R4: Life Technologies and Expression Analysis (LTEA) Assay for Protein phosphatase 2A (PPP2R4) using HepaRG (AID 2283522); conditions: mRNA level, 48 h; actives raise or lower the signal
In short: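 Expression was quantified by Fluidigm qRT-PCR normalised to three housekeeping genes after 48 h treatment. Human HepaRG cells received an 8-point series from 100 µM downward by half-logs, in duplicate with 0.5% DMSO vehicle and 1 mM phenobarbital as induction control.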

[2] = read-out: Phosphatase and tensin (PTEN), PTEN (gene 5728); test: LTEA_HepaRG_PTEN: Life Technologies and Expression Analysis (LTEA) Assay for Phosphatase and tensin (PTEN) using HepaRG (AID 2283523); conditions: mRNA level, 48 h; actives raise or lower the signal
In short: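 HepaRG, 48 h exposure, 8-pt half-log series from 100 uM top, 0.5% DMSO vehicle, duplicates. Readout: Fluidigm qRT-PCR of PTEN transcript; housekeeping normalization (ACTB, GAPDH, POLR2A). Gain or loss fitted relative to DMSO baseline.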

[3] = read-out: solute carrier (SLC22A1), SLC22A1 (gene 6580); test: LTEA_HepaRG_SLC22A1: Life Technologies and Expression Analysis (LTEA) Assay for solute carrier (SLC22A1) using HepaRG (AID 2283524); conditions: mRNA level, 48 h; actives raise or lower the signal
In short: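 qRT-PCR readout (TaqMan, Fluidigm arrays) of SLC22A1 transcript, normalized to three housekeeping genes; bidirectional curve fit relative to 0.5% DMSO vehicle. Differentiated human HepaRG cells, 48 h chemical exposure, top concentration 100 uM, half-log steps, eight points.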

[4] = read-out: Pyruvate Dehydrogenase Kinase 4 (PDK4), PDK4 (gene 5166); test: LTEA_HepaRG_PDK4: Life Technologies and Expression Analysis (LTEA) Assay for Pyruvate Dehydrogenase Kinase 4 (PDK4) using HepaRG (AID 2283525); conditions: mRNA level, 48 h; actives raise or lower the signal
In short: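 HepaRG (human liver line), 48 h chemical exposure, 8-pt half-log CRC top 100 uM, 0.5% DMSO vehicle, duplicates. Readout: TaqMan qRT-PCR of PDK4 mRNA, housekeeping-normalized; gain/loss fit relative to DMSO baseline.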

[5] = read-out: NAD(P)H dehydrogenase [quinone] 1 (NQO1), NQO1 (gene 1728); test: LTEA_HepaRG_NQO1: Life Technologies and Expression Analysis (LTEA) Assay for NAD(P)H dehydrogenase [quinone] 1 (NQO1) using HepaRG (AID 2283526); conditions: mRNA level, 48 h; actives raise or lower the signal
In short: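 NQO1 transcript induction or loss measured by TaqMan qRT-PCR, referenced to three housekeeping genes and fitted bidirectionally against 0.5% DMSO. HepaRG cultures exposed 48 h, duplicate, eight-point half-log series, top 100 uM.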

[6] = read-out: Nuclear factor erythroid 2-related factor 2 (Homo sapiens) (UniProt Q16236); test: LTEA_HepaRG_NFE2L2: Life Technologies and Expression Analysis (LTEA) Assay for Nuclear factor erythroid 2-related factor 2 (NFE2L2) Transcription Factor using HepaRG (AID 2283527); conditions: mRNA level, 48 h; actives raise or lower the signal
In short: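 HepaRG, 48 h dosing, 8-pt half-log series from 100 uM in 0.5% DMSO, duplicates. Read-out: NFE2L2 mRNA by qRT-PCR (ACTB/GAPDH/POLR2A normalization). Bidirectional curve fit vs DMSO baseline.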

[7] = read-out: succinate dehydrogenase complex iron sulfur subunit B (SDHB), SDHB (gene 6390); test: LTEA_HepaRG_SDHB: Life Technologies and Expression Analysis (LTEA) Assay for succinate dehydrogenase complex iron sulfur subunit B (SDHB) using HepaRG (AID 2283528); conditions: mRNA level, 48 h; actives raise or lower the signal
In short: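 SDHB transcript level read by TaqMan qRT-PCR, housekeeping-normalised (ACTB, GAPDH, POLR2A), after 48 h chemical treatment of plated HepaRG cells; eight concentrations top 100 uM, half-log steps, 0.5% DMSO, duplicates; fitted both directions against DMSO.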

[8] = read-out: Signal transducer and activator of transcription 3 (Homo sapiens) (UniProt P40763); test: LTEA_HepaRG_STAT3: Life Technologies and Expression Analysis (LTEA) Assay for Signal transducer and activator of transcription (STAT3) using HepaRG (AID 2283529); conditions: mRNA level, 48 h; actives raise or lower the signal
In short: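 HepaRG, 48 h exposure, 8-pt half-log series (top 100 uM), 0.5% DMSO vehicle, duplicates. Readout: STAT3 transcript by Fluidigm qRT-PCR, housekeeping-normalized; bidirectional fit vs DMSO baseline.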

[9] = read-out: solute carrier (SLCO1B1), SLCO1B1 (gene 10599); test: LTEA_HepaRG_SLCO1B1: Life Technologies and Expression Analysis (LTEA) Assay for solute carrier (SLCO1B1) using HepaRG (AID 2283530); conditions: mRNA level, 48 h; actives raise or lower the signal
In short: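 SLCO1B1 transcript levels were quantified by TaqMan qRT-PCR using three housekeeping genes for normalization. This followed 48 h chemical exposure (100 uM top, half-log, 8 points, 0.5% DMSO) of HepaRG liver cells, with gain or loss fitted relative to DMSO.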

[10] = read-out: sulfotransferase 2A1 (SULT2A1), SULT2A1 (gene 6822); test: LTEA_HepaRG_SULT2A1: Life Technologies and Expression Analysis (LTEA) Assay for sulfotransferase 2A1 (SULT2A1) using HepaRG (AID 2283531); conditions: mRNA level, 48 h; actives raise or lower the signal
In short: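 Expression change of SULT2A1, by qRT-PCR with three housekeeping-gene normalization, was scored bidirectionally versus DMSO. Cells: differentiated HepaRG, dosed in duplicate for 48 h across 8 points, highest 100 µM, half-log dilution, 0.5% DMSO.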

[11] = read-out: Transforming Growth Factor (TGFA), TGFA (gene 7039); test: LTEA_HepaRG_TGFA: Life Technologies and Expression Analysis (LTEA) Assay for Transforming Growth Factor (TGFA) using HepaRG (AID 2283532); conditions: mRNA level, 48 h; actives raise or lower the signal
In short: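 qRT-PCR read-out of TGFA transcript, normalized to three housekeeping genes, fitted bidirectionally against 0.5% DMSO baseline. Human HepaRG cultures received chemicals for 48 h at eight half-log concentrations, top 100 uM.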

[12] = read-out: Transforming Growth Factor (TGFB1), TGFB1 (gene 7040); test: LTEA_HepaRG_TGFB1: Life Technologies and Expression Analysis (LTEA) Assay for Transforming Growth Factor (TGFB1) Transporter using HepaRG (AID 2283533); conditions: mRNA level, 48 h; actives raise or lower the signal
In short: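 TGFB1 transcript measured by qRT-PCR with normalisation to three housekeeping genes (ACTB, GAPDH, POLR2A); human HepaRG line treated in duplicate for 48 hr with an 8-point series topping at 100 uM, 0.5% DMSO vehicle, bidirectionally fitted.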

[13] = read-out: TIMP1, TIMP1 (gene 7076); test: LTEA_HepaRG_TIMP1: Life Technologies and Expression Analysis (LTEA) Assay for TIMP1 using HepaRG (AID 2283534); conditions: mRNA level, 48 h; actives raise or lower the signal
In short: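 Bidirectional change in TIMP1 transcript versus 0.5% DMSO, measured by TaqMan qRT-PCR with three housekeeping genes for normalization. HepaRG human liver cells dosed 48 h in duplicate, top concentration 100 uM with half-log dilutions.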

[14] = read-out: Tumor necrosis factor receptor 1 (TNFRSF1A), TNFRSF1A (gene 7132); test: LTEA_HepaRG_TNFRSF1A: Life Technologies and Expression Analysis (LTEA) Assay for Tumor necrosis factor receptor 1 (TNFRSF1A) using HepaRG (AID 2283535); conditions: mRNA level, 48 h; actives raise or lower the signal
In short: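 mRNA measured by qRT-PCR (TaqMan, Fluidigm arrays) against ACTB/GAPDH/POLR2A housekeepers after 48 h chemical exposure of HepaRG cells. Top concentration 100 uM, half-log 8-point series, duplicates; vehicle 0.5% DMSO, both fit directions.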

[15] = read-out: Thyroid Hormone Responsive (THRSP), THRSP (gene 7069); test: LTEA_HepaRG_THRSP: Life Technologies and Expression Analysis (LTEA) Assay for Thyroid Hormone Responsive (THRSP) using HepaRG (AID 2283536); conditions: mRNA level, 48 h; actives raise or lower the signal
In short: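 qRT-PCR read-out (Fluidigm TaqMan), housekeeping-normalized (ACTB/GAPDH/POLR2A). HepaRG, 48 h chemical exposure, 8-pt half-log series from 100 uM in 0.5% DMSO, duplicates. Bidirectional curve fit vs 0.5% DMSO baseline.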

[16] = read-out: Cellular tumor antigen p53 (Homo sapiens) (UniProt P04637); test: LTEA_HepaRG_TP53: Life Technologies and Expression Analysis (LTEA) Assay for Tumor Protein P53 (TP53) using HepaRG (AID 2283537); conditions: mRNA level, 48 h; actives raise or lower the signal
In short: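 TP53 transcript measured by qRT-PCR, normalized to three housekeeping genes, after 48 h treatment of human HepaRG cultures with chemicals from 100 uM downward in half-log steps (0.5% DMSO vehicle, serum-free induction medium). Up- or down-regulation fitted against DMSO.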

[17] = read-out: UDP glucuronosyltransferase (UGT1A1), UGT1A1 (gene 54658); test: LTEA_HepaRG_UGT1A1: Life Technologies and Expression Analysis (LTEA) Assay for UDP glucuronosyltransferase (UGT1A1) using HepaRG (AID 2283538); conditions: mRNA level, 48 h; actives raise or lower the signal
In short: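 UGT1A1 transcript level, measured by qRT-PCR with three housekeeping genes for normalization, after 48 h treatment of human HepaRG cells (0.5% DMSO, duplicates, up to 100 uM, half-log steps, 8 points). Curves fit both directions against DMSO baseline.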

[18] = read-out: X-box binding protein 1 (XBP1), XBP1 (gene 7494); test: LTEA_HepaRG_XBP1: Life Technologies and Expression Analysis (LTEA) Assay for X-box binding protein 1 (XBP1) using HepaRG (AID 2283540); conditions: mRNA level, 48 h; actives raise or lower the signal
In short: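 XBP1 transcript by qRT-PCR (housekeeping-normalized: ACTB, GAPDH, POLR2A) after 48 h chemical treatment of HepaRG cells, 8-point half-log series topping at 100 uM, vehicle 0.5% DMSO. Gain and loss of signal fitted relative to DMSO.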

[19] = LTEA_HepaRG_LDH_cytotoxicity: Cytotoxicity Assessment in the Life Technologies and Expression Analysis (LTEA) Assay (AID 2283563; active = hit-call score of the fitted dose curve at least 0.9, where 1 is the maximum)
In short: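 LDH release into culture medium read after 48 h chemical treatment of HepaRG cells. Duplicate wells, eight-point half-log series topping at 100 uM, 0.5% DMSO vehicle and baseline.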

Measured: outcome

Nuclear factor erythroid 2-related factor 2 (Homo sapiens), sequence (Q16236 whole entry, looked up): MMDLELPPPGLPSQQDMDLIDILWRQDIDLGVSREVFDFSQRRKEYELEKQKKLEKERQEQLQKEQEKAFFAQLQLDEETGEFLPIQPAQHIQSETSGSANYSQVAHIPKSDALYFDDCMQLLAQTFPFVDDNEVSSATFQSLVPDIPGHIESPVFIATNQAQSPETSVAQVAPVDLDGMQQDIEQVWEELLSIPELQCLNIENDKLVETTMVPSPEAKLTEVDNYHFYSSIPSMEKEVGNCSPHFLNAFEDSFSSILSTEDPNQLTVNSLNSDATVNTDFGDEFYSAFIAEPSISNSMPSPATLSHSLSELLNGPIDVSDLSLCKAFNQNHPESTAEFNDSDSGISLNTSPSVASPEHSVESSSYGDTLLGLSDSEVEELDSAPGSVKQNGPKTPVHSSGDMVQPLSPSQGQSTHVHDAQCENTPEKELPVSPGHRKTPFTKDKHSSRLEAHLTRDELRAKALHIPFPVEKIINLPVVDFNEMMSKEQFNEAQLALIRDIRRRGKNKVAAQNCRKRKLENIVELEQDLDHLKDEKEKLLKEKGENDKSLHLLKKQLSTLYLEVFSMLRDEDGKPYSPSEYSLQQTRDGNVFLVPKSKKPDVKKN
Signal transducer and activator of transcription 3 (Homo sapiens), sequence (P40763 whole entry, looked up): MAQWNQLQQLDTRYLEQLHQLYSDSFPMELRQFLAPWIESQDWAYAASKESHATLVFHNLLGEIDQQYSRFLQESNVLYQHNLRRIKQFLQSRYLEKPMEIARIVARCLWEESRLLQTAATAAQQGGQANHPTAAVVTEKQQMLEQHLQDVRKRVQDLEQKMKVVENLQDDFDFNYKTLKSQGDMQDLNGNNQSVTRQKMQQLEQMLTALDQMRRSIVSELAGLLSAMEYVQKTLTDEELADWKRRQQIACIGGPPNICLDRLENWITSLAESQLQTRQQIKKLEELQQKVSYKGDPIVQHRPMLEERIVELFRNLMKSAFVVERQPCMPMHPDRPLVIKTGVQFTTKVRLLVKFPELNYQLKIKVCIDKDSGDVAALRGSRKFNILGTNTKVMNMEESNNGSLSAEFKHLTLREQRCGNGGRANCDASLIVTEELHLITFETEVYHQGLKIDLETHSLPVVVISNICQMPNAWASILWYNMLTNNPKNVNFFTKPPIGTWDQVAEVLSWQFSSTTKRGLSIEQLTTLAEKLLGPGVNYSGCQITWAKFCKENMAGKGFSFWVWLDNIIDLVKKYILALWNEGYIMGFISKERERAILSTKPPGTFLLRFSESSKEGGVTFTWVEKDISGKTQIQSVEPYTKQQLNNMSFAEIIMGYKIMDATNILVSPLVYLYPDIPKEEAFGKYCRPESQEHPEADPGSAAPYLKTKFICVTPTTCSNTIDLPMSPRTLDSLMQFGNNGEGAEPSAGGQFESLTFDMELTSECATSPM
Cellular tumor antigen p53 (Homo sapiens), sequence (P04637 whole entry, looked up): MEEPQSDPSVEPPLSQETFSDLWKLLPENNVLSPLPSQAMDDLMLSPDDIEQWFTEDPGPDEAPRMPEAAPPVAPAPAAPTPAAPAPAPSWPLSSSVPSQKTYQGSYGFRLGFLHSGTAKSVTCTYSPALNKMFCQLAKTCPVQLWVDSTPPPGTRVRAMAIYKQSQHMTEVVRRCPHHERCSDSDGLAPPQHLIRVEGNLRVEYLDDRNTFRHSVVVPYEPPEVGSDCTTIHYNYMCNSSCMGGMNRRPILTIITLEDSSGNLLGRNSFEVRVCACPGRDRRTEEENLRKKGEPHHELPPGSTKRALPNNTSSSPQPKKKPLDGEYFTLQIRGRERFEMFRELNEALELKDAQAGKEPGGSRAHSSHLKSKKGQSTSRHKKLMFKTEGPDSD

Oc1ccc2ccc3cccc4ccc1c2c34
inactive: all assays above

[As]#[In]
inactive: all assays above

[O-][Cl+]O
inactive: all assays above

From PubChem BioAssay (EPA / NIEHS)
